Measured values as given in ChEMBL document CHEMBL3988442, “University of Dundee, Small-Polar-MMV Screening Library” (2021).
For some assays here: Results with a measured potency or affinity are listed apart.

What was measured:
Set-up in all cases: scale not given: direction of the effect not stated beside the values
[1] = biological target: Protein translocase subunit SecA (Escherichia coli (strain K12)) (UniProt P10408); assay: Assay to Identify E. coli SecA ATPase Inhibitors; assay type: functional; conditions: 30 µM
Sequence of Protein translocase subunit SecA (Escherichia coli (strain K12)) (P10408 whole entry): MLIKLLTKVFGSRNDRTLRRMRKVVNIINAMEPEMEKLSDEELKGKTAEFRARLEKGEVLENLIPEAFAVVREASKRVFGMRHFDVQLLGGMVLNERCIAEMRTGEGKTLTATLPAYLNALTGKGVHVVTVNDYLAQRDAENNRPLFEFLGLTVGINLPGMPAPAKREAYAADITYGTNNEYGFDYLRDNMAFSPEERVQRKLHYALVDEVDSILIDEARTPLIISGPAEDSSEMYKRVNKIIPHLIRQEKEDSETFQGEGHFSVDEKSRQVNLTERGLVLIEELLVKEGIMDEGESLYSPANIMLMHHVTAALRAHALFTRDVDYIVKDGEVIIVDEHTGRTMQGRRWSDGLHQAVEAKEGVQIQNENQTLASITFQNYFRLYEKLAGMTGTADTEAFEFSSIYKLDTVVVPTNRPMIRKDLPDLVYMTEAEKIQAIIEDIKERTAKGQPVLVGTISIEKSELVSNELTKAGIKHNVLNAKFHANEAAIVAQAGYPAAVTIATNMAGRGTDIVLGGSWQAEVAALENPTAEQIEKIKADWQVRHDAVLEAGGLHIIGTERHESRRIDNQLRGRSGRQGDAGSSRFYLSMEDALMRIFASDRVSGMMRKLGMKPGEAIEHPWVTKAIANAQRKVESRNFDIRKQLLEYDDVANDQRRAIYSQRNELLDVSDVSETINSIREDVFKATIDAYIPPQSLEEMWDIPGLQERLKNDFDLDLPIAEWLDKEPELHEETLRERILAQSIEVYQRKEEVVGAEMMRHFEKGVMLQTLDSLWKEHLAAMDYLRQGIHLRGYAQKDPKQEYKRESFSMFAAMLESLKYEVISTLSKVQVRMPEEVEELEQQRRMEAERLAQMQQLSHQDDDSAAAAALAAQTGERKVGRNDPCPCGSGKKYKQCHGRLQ

[2] = biological target: T1, Ubiquitin-activating enzyme e1, putative (Leishmania donovani (strain BPK282A1)) (UniProt E9BSI1); assay: Leishmania donovani Ubiquitin Activating Enzyme (LdE1); assay type: functional; conditions: 30 µM
T1 sequence (whole entry): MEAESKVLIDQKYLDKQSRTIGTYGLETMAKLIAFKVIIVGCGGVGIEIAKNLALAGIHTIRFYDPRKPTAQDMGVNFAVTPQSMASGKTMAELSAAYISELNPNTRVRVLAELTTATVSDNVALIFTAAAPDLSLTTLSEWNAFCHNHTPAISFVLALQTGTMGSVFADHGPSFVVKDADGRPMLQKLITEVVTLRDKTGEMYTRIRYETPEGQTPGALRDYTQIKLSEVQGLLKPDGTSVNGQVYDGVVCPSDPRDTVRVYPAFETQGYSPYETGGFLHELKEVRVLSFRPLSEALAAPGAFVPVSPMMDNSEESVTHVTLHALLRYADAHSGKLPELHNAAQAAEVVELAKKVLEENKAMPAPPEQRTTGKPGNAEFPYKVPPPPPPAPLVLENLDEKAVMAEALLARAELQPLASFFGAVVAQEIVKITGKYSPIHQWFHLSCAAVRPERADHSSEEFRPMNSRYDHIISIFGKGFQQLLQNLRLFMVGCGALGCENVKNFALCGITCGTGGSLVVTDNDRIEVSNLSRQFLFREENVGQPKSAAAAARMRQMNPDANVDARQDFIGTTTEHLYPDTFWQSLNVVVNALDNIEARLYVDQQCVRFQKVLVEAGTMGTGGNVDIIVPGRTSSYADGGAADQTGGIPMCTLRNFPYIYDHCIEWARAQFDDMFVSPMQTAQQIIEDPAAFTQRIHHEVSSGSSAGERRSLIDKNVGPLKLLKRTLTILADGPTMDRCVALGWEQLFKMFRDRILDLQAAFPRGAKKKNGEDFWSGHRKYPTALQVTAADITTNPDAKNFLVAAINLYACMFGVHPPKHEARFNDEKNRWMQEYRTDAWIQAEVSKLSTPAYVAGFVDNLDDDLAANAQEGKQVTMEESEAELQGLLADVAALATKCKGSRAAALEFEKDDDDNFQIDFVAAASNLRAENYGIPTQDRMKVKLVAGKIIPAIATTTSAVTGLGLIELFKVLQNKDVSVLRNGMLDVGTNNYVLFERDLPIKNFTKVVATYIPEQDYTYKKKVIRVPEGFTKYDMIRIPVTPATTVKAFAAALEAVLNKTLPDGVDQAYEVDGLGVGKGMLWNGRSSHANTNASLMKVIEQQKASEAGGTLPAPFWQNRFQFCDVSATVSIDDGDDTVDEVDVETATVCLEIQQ

[3] = biological target: T2, Aspartate--tRNA(Asp/Asn) ligase (Mycobacterium tuberculosis (strain ATCC 25618 / H37Rv)) (UniProt P9WFW3); assay: Assay for Asp RNA synthetase-1 from Mycobacterium tuberculosis; assay type: functional; conditions: 30 µM; note: in the data most compounds retested in dose-response had high values
T2 sequence (whole entry): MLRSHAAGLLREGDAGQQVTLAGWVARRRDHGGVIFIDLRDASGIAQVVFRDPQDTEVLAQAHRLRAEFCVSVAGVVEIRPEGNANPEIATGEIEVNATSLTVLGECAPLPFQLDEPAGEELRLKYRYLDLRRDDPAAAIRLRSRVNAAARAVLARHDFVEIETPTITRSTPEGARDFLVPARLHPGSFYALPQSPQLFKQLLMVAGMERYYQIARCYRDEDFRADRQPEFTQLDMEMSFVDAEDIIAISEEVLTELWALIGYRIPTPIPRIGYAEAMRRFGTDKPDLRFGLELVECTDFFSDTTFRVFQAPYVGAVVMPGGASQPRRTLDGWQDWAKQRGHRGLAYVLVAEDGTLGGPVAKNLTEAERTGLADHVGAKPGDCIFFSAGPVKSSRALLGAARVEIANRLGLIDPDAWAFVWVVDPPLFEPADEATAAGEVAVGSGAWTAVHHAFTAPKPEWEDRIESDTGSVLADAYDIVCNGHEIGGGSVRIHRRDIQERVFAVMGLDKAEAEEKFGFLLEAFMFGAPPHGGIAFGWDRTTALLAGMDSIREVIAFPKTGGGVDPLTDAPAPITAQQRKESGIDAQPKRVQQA

[4] = biological target: Sialic acid-binding Ig-like lectin 9 (Homo sapiens) (UniProt Q9Y336); assay: Hs-Siglec9 ALPHAscreen SOP 20170721; conditions: 10 µM
Sequence of Sialic acid-binding Ig-like lectin 9 (Homo sapiens) (Q9Y336 whole entry): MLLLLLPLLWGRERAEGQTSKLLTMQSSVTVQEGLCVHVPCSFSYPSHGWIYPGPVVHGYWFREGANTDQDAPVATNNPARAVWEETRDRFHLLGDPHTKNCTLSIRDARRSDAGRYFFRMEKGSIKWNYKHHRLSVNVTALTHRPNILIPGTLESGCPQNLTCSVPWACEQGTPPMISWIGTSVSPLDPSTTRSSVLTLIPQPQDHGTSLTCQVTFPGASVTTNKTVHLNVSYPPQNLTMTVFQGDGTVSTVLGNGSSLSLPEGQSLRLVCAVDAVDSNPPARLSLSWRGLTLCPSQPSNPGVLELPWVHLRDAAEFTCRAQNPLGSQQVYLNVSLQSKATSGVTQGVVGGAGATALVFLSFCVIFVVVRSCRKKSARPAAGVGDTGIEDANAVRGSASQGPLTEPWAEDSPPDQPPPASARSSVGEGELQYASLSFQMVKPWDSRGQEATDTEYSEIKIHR

Trypanosoma cruzi = assay: Trypanosoma cruzi phosphomannomutase and mannose-1-phosphate guanylyltransferase assay; assay type: functional; conditions: 10 µM
[5] = biological target: T3, Arginase-2, mitochondrial (Homo sapiens) (UniProt P78540); assay: in vitro enzyme assay to detect the production of urea directly proportional to the activity of Arginase II; assay type: functional; conditions: 33.3 µM; note: in the data most compounds retested in dose-response had high values
T3 sequence (whole entry): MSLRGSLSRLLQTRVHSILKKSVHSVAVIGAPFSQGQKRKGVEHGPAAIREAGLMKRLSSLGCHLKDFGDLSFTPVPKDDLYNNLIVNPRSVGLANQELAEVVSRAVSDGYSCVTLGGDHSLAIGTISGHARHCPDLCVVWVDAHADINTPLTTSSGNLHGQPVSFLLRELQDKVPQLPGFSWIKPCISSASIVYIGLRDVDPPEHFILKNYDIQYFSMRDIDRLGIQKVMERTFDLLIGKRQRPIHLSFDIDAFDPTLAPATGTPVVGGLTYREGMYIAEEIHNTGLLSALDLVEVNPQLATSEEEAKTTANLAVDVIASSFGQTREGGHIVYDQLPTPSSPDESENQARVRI

[6] = biological target: T4, Proteasome subunit beta (Trypanosoma cruzi) (UniProt O96673); assay: Trypanosoma cruzi proteasome chymotrypsin-like activity (TcProtChymo) assay.; note: in the data most compounds retested in dose-response had high values; assay type: functional; conditions: 9.37 µM
T4 sequence (whole entry): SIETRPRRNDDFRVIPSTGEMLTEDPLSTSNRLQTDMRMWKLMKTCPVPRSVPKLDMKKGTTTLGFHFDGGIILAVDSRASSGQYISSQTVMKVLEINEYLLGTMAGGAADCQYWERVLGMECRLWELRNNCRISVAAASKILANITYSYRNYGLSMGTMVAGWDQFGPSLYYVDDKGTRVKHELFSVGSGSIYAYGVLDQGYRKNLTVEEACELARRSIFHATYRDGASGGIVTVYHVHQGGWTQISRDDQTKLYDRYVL

Homo sapiens = organism: Homo sapiens; assay: To identify inhibition of the IFN signalling (Jak-Stat) pathway via expression of an eGFP reporter gene under the control of an IFN-stimulated response element (ISRE) containing MxA promoter.; assay type: functional; conditions: 30 µM
[7] = biological target: Shiga toxin 2 (Escherichia coli O157:H7) (UniProt P09385+P09386); assay: E. coli 0.157:H7 Shiga Toxin SOP - stx2 screening assay; assay type: functional; conditions: 30 µM
[8] = biological target: T5, Tyrosyl-tRNA synthetase, putative (Trypanosoma cruzi (strain CL Brener)) (UniProt Q4DSP6); assay: Trypanosoma cruzi tyrosyl tRNA synthetase (TcYRS) _High Tyrosine SOP; assay type: functional; conditions: 30 µM; note: in the data most compounds retested in dose-response had high values
T5 sequence (whole entry): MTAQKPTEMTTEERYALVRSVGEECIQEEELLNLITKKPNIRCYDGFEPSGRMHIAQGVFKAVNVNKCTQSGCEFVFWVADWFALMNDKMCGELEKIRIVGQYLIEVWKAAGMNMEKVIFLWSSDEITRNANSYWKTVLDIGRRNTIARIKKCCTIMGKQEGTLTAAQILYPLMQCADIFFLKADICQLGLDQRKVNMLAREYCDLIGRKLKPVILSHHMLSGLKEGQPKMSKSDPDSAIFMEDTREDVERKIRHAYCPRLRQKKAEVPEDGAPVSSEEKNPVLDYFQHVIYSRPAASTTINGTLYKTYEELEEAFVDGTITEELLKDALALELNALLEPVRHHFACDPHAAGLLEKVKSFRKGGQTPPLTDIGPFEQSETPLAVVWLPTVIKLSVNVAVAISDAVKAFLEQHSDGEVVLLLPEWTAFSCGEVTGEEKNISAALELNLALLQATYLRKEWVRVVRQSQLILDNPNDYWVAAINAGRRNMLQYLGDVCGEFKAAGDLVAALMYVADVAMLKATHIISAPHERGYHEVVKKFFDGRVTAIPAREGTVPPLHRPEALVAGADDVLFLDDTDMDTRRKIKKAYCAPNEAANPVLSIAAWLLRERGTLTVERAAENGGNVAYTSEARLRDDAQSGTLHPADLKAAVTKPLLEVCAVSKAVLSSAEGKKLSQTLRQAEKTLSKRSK

[9] = biological target: T5, Tyrosyl-tRNA synthetase, putative (Trypanosoma cruzi (strain CL Brener)); assay: Trypanosoma cruzi tyrosyl tRNA synthetase (TcYRS) SOP; assay type: functional; conditions: 30 µM
[10] = biological target: Chromo domain-containing protein 1 (Saccharomyces cerevisiae (strain ATCC 204508 / S288c) (Baker's yeast)) (UniProt P32657); assay: ScCHD-1 Enzyme Inhibition Assay; assay type: functional; conditions: 30 µM; note: in the data most compounds retested in dose-response had high values
Sequence of Chromo domain-containing protein 1 (Saccharomyces cerevisiae (strain ATCC 204508 / S288c) (Baker's yeast)) (P32657 whole entry, the tested form may be a part): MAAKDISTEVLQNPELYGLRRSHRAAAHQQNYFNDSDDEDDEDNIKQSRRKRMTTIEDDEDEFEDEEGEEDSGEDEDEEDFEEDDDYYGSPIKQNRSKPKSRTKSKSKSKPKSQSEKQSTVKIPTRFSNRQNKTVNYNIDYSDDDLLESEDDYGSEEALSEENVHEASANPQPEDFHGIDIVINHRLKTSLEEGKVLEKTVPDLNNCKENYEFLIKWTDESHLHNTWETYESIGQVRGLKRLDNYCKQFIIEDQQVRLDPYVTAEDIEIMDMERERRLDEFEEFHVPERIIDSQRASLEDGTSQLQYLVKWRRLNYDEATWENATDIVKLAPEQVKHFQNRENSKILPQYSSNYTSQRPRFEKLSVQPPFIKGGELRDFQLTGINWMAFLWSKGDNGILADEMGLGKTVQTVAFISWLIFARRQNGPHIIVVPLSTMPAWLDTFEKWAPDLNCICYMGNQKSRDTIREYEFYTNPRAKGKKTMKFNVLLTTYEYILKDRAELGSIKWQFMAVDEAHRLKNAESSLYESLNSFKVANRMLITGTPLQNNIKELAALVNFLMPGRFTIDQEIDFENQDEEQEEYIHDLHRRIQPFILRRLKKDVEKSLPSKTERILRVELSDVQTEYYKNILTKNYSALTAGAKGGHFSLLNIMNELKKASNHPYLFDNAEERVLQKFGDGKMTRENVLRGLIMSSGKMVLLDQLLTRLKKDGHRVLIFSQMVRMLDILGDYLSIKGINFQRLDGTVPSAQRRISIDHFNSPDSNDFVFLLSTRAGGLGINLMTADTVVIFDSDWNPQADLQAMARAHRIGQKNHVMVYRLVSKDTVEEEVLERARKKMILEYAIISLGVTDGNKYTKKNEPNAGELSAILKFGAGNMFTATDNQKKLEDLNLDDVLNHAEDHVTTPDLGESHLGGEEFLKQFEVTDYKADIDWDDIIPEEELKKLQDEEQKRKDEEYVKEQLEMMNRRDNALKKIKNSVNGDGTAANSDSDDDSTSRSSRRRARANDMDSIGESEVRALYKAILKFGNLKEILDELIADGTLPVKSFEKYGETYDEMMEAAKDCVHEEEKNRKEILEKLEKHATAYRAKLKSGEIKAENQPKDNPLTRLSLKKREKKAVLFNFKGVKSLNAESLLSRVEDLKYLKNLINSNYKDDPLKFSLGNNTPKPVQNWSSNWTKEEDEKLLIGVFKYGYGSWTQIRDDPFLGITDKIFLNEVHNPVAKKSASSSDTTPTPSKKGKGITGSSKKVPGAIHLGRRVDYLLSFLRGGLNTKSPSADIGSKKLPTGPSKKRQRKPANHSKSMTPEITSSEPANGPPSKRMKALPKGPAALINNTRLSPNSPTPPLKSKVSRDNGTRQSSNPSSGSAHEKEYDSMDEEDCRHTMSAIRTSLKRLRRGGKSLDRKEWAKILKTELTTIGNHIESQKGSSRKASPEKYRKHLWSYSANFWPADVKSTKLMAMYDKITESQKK

Compound: Cc1cccc(CN2C(=O)C[C@H]3[C@@H]2CCN3Cc2ccccn2)n1
- Percent Effect [1]: 0.959%
- Percent Effect [2]: 22.1%
- Percent Effect [3]: 3.98%
- Percent Effect [4]: -1.08%
- Percent Effect (Trypanosoma cruzi): -1.13%
- Percent Effect [5]: -1.83%
- Percent Effect [6]: 12.8%
- Percent Effect (Homo sapiens): -7.67%
- Percent Effect [7]: -19.3%
- Percent Effect [8]: -0.966%
- Percent Effect [9]: 20%
- Percent Effect [10]: -6.04%

Compound: CN(CCNC(=O)N1CCN(Cc2ccon2)CC1)c1ccccc1
- Percent Effect [3]: 2.1%

Compound: O=C(NCCN1CCOCC1)NCc1ncc(-c2ccccc2)o1
- Percent Effect [3]: 1.62%

Compound: O=C1CCC2(CCN(Cc3cc(F)ccc3Cl)CC2)CN1C1CCCC1
- Percent Effect [3]: 0.0575%

Compound: O=C(O)c1ccn(-c2ccccc2NS(=O)(=O)c2ccccc2)n1
- Percent Effect [3]: 1.9%

Compound: CC(C)(N)CN1CCC(c2nnc(CN3CCCC3)n2C2CC2)CC1
- Percent Effect [3]: -1.87%

Compound: Cc1nn(CCn2ccnc2-c2cc3n(n2)CCCNC3)c(C)c1Cl
- Percent Effect [3]: -0.0115%

Compound: CCC(=O)N1CCc2[nH]cnc2C12CCN(C(=O)c1snnc1C)CC2
- Percent Effect [3]: 1.62%

Compound: Cc1cccc(CN2C[C@H]3OC(=O)N(CCCN4CCOCC4)[C@H]3C2)n1
- Percent Effect [3]: -2.42%

Compound: CN(CCO)Cc1nnc(C2CCN(C(=O)c3cccnc3)CC2)n1C
- Percent Effect [3]: -0.977%

Compound: Cc1oc(C(=O)O)cc1S(=O)(=O)Nc1c(F)cccc1-n1cccn1
- Percent Effect [3]: -2.17%

Compound: COc1cccc(S(=O)(=O)CCN2CCCN(C(C)=O)CC2)c1
- Percent Effect [3]: -1.55%

Compound: CCC(C(=O)NCc1ccncc1)N(c1ccc(OC)cc1)S(C)(=O)=O (configuration not stated)
- Percent Effect [3]: 1.25%

Compound: O=C1N(Cc2ccc(F)c(F)c2)CCCC12CCN(C1CCSCC1)C2 (configuration not stated)
- Percent Effect [3]: -5.55%

Compound: CSCCC1c2nc[nH]c2CCN1Cc1cc(Cl)ccc1O (configuration not stated)
- Percent Effect [3]: 0.954%

Compound: O=C(NCC(F)(F)F)NC1CCCc2c1cnn2CCO (configuration not stated)
- Percent Effect [3]: -1.62%

Compound: O=S1(=O)C[C@@H]2[C@H](C1)N(Cc1cc(Cl)cc(Cl)c1)CCN2CC1CC1
- Percent Effect [3]: 0.655%

Compound: NC(=O)CN1CC2(CCC1=O)CCN(Cc1cc(F)ccc1Cl)CC2
- Percent Effect [3]: 0.126%

Compound: CCc1cc(N2CCCNCC2)n2nc(C)c(C)c2n1
- Percent Effect [3]: -1.41%

Compound: Cc1cc(C)n(-c2cc(N3CCN(C(=O)C(C)(C)C)CC3)nc(C)n2)n1
- Percent Effect [3]: 0.747%

Compound: Cc1cnn(C2CN(CC(O)c3ccc4c(c3)OCCO4)C2)c1 (configuration not stated)
- Percent Effect [3]: -4.61%

Compound: CC(=O)c1cn(CC(=O)NC(C(=O)O)C(C)C)c2ccccc12 (configuration not stated)
- Percent Effect [3]: -0.402%

Compound: Cc1ccccc1CS(=O)(=O)NCCCN1CCCCC1
- Percent Effect [3]: -2.17%

Compound: Cc1cc(F)ccc1OC1(C(=O)O)CCN(Cc2ccncc2)CC1
- Percent Effect [3]: -3.25%

Compound: CCOCC(=O)N1C[C@@H](NC(C)=O)[C@H](c2ccc(OC)cc2)C1
- Percent Effect [3]: -0.287%

Compound: COc1cccc(S(=O)(=O)CCN2CCC3(CC2)OCCO3)c1
- Percent Effect [3]: -0.724%

Compound: Cn1cc(CNc2ncnc3c2CCN(Cc2ccsc2)CC3)cn1
- Percent Effect [3]: 1.05%

Compound: O=C(c1ccncc1)N1C[C@@H]2CC[C@H](C1)N(C(=O)N1CCOCC1)C2
- Percent Effect [3]: 2.77%

Compound: CCC(C)NC(=O)c1ccccc1-n1cnnn1 (configuration not stated)
- Percent Effect [3]: -5.94%

Compound: Cc1cc(C)n(CC2CCCCN2CC(=O)Nc2cccnc2)n1 (configuration not stated)
- Percent Effect [3]: -0.655%

Compound: CCN(CC1CN(Cc2ncc[nH]2)CCO1)c1cccnn1 (configuration not stated)
- Percent Effect [3]: -3.05%

Compound: O=C(CN1CCNCC1)N1CC[C@@H](c2ccc3ccccc3c2)[C@H](O)C1
- Percent Effect [3]: -0.747%

Compound: CCOCCn1nnc(C2(NC(=O)c3ccccc3)CCCC2)n1
- Percent Effect [3]: -3.44%

Compound: CN1C(=O)C(c2ccccc2)CC12CCN(CCOCCO)CC2 (configuration not stated)
- Percent Effect [3]: -1.23%

Compound: CCc1nsc(NC2CCCn3nc(CC)nc32)n1 (configuration not stated)
- Percent Effect [3]: 1.74%

Compound: COCCN(C)CC(=O)N1C[C@H]2CC[C@@H]1CN(C(=O)c1ccncc1)C2
- Percent Effect [3]: -1.85%
